High-throughput results (PubChem)
Shown are actives, neighbours in structure and some others; about 6.1% of the full set was active somewhere.
TSHR agonist – activates the human thyroid stimulating hormone receptor | P16473 | HEK293-CNG-TSHR cells (CNG channel as cAMP sensor), membrane potential dye, cAMP | Potency, µM (doses to about 57.1 µM), inactives show top-dose activation, hits mostly activators | 0.48% of 73,000 active | AID 926; active = well fitted activation curve with a large enough effect in the main read-out, with a control signal flat, not every such curve was filed as active; inconclusive = small, poorly fitted or top-dose-only effect, or a change in a side signal; inactive = no such curve, though single readings can be large or run the other way; % of control where 0% means no effect;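 note: the control signal comes from parental cells without the receptor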
Target sequence (P16473 whole entry, looked up): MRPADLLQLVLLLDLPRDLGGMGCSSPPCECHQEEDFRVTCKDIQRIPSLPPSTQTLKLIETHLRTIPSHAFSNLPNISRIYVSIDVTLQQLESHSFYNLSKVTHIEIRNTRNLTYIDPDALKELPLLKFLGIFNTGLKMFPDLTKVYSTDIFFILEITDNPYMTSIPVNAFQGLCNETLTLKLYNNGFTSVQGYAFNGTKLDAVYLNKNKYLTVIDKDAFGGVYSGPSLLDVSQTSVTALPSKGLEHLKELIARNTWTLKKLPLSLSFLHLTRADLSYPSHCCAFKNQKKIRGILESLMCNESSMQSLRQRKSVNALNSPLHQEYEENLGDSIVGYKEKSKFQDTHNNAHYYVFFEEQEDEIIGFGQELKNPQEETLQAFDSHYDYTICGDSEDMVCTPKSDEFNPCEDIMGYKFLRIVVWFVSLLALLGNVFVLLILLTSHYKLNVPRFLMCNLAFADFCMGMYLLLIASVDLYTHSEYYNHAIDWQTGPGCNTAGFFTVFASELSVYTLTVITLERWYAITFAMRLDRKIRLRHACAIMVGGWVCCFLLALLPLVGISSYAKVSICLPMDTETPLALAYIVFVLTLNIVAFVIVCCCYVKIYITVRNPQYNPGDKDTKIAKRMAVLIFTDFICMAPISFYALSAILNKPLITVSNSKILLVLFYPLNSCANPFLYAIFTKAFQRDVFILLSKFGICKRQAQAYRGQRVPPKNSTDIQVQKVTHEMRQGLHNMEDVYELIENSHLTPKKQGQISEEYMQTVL
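HEK 293 cells stably expressing TSHR and a cAMP-gated CNG channel; parental CNG-only cells as counterscreen. Cells preloaded 60 min with membrane potential dye plus 100 uM RO 20-1724, then compound 30 min; fluorescence read at 590 nm.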
Luciferase inh – inhibitors of firefly luciferase | P08659 | purified firefly luciferase, luminescence, 8 min | Potency, µM (top dose mostly 57.1 µM), without a hit: at the top dose activity change, negative = inhibition, actives largely listed as inhibitors | 2.2% of 72,000 active | AID 411; note: % is set by controls: 0 for no effect and ±100 for the full control effect; nearly all actives have a fitted effect of over 40% in size
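Compounds were tested as concentration series (qHTS) against purified P. pyralis luciferase with luciferin and 10 uM ATP in 50 mM imidazole pH 7.2, 50 mM KCl, 7 mM MgCl2, 0.01% Tween 20, 0.05% BSA. Luminescence was read after 8 min at ambient temperature.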
ERK AVP inh – vasopressin-driven ERK pathway inhibition; HEK293-V1b, vasopressin-stimulated pERK AlphaScreen; Potency, µM (top dose mostly 57.5 µM), without a hit: at the top dose activity, negative = inhibition, usual class: inhibitors; 0.99% of 72,000 active; note: % is set by controls: 0 for no effect and ±100 for the full control effect; nearly all actives have a fitted effect of over 55% in size
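qHTS, compounds titrated on V1b-expressing HEK293 cells. Preincubation 30 min at 37C, vasopressin 25 nM for 5 min, lysis 10 min, bead incubation 5 hr at room temperature.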
HEK293 cAMP cs – raises cAMP in parental HEK293 cells, TSHR agonist counter-screen; parental HEK293 CNG cAMP sensor, membrane potential fluorescence; Potency, µM (highest dose often 57.1 µM), for inactives: at the highest dose activation, hits mostly activators; 2.5% of 73,000 active; note: % of control where 0% means no effect; nearly all actives have a fitted effect of over 55% in size
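Parental HEK 293 cells stably expressing a cAMP-gated CNG channel were loaded with membrane potential dye containing 100 uM RO 20-1724 for 60 min. Compound added for 30 min; depolarization read as fluorescence intensity at 590 nm.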
Bst PK mod – pyruvate kinase (B. stearothermophilus) modulation. 1.2% of 51,000 active. purified pyruvate kinase, luminescence ATP production; ribose 5-phosphate activator present at AC10. Potency, µM; in the data active = potency below about 11 µM; inconclusive = mostly about 12 µM to 25 µM;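 the screen sought inhibitors and activators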;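 note: scaled between full activation by ribose 5 phosphate and full inhibition by luteolin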
GBA mod – alters purified human glucocerebrosidase activity; P04062; purified enzyme, resorufin glucoside fluorescence (screen aimed at inhibitors), 20 min; Potency, µM; 1.1% of 48,000 active; AID 360; in the data active = potency below about 15 µM; inconclusive = mostly about 16 µM to 33 µM;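 note: the screen sought inhibitors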
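Normal human glucocerebrosidase (0.2 nM final) was assayed with resorufin β-D-glucopyranoside (30 uM final) in 50mM citric acid/KH2PO4, 10mM sodium taurocholate, 0.01% tween-20, pH 5.9. Compounds were titrated; fluorescence (Ex 548, Em 600) read after 20 min at RT.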
An asterisk follows results filed as active; i = inactive; ? = inconclusive; . = no result given; ! = not confirmed by another sample; [ ] = remark or other dose. Unless noted, calls come from the whole dose curve; as a rule, active = well fitted curve in the direction sought with a large enough effect; inconclusive = small, poorly fitted or top-dose-only effect, or another doubt; inactive = no such curve, though single readings can be large; an effect the other way counts as inactive or inconclusive. Potency is the fitted concentration of half-maximal effect.

SMILES | TSHR agonist | Luciferase inh | ERK AVP inh | HEK293 cAMP cs | Bst PK mod | GBA mod
CSc1nc2nc(C)cc(-c3ccccc3)n2n1 | 9% | 1% | -30% | -2% | >57 | >77
COc1ccc(-c2nc3cnc(N(C)C)nc3n(C)c2=O)cc1 | 2% | -8%[11.4 µM] | 36% | 3%[0.457 µM] | . | .
CN1CCN(c2ncc3nc(-c4ccc(F)cc4)c(=O)n(Cc4cccs4)c3n2)CC1 | -3% | 3%[11.4 µM] | 20µM* | -15% | . | .
O=S(=O)(c1cccc(C(F)(F)F)c1)N(CCCN1CCOCC1)Cc1cccs1 | 13% | 1% | 6% | 23% | >57 | 11*
O=c1nc2n(c3c1oc1ccccc13)Cc1ccccc1-2 | 3% | 2% | 8% | -4% | i | ?
Clc1ccccc1-c1cncnc1NCCN1CCOCC1 | ? | 1%[2.29 µM] | 6% | ? | . | .
O=C(Nc1ccc2c(c1)nc1n2CCSC1)c1ccccc1 | -8% | 10µM* | ? | -12% | ? | .
O=C(c1ccccc1)c1ccc(N2CCNCC2)cc1 | ? | -2% | 12% | ? | >57 | >77
O=C(Nc1cccc(-c2cn3cccnc3n2)c1)c1ccc2c(c1)OCO2 | -5% | 16µM* | ? | 1% | . | .
CCn1c(C(=O)N2CCCC(C(=O)NCCc3ccc(C)cc3)C2)cc2sccc21 (stereo not given) | ? | 1% | ? | ? | >57 | i
FC(F)(F)c1cc(-c2ccco2)nc(NCc2cccnc2)n1 | ? | -2% | ? | 25µM* | >57 | .
Cc1cc(C)c2c(N)c(C(=O)Nc3nccs3)sc2n1 | -5% | 0.5µM* | 10% | -2% | . | .
CCN1C(C)=C(C(=O)OC)C(c2ccccc2)N2C(=O)[C@@]3(C(=O)OC)O[C@@]12C1C(=O)CCCC13 (stereo not given in full) | 4%[11.4 µM] | . | 17%[11.5 µM] | 0%[11.4 µM] | . | .
CCCC[C@@H]1C[C@H]1C(NC(=O)Cc1ccccc1)c1ccc(Cl)cc1 (stereo not given in full) | ? | . | 1% | ? | . | .
CCOC(=O)c1ccc(Oc2nc(NC)nc(SC)n2)cc1 | 3% | -1% | -4% | 2% | >57 | >77
CC1CCc2cccc3c2N1c1cc(C#N)c(C#N)cc1O3 (stereo not given) | 20% | 1% | 51% | 3% | i | 5*
Cc1cccn2cc(-c3ccccc3)nc12 | ? | 10µM* | -4% | ? | ? | >77
Cc1cccn2cc(-c3ccc(F)cc3)nc12 | 5% | 7.9µM* | -3% | -8% | . | .
Cc1ccc(C2CC(c3ccco3)n3ncnc3N2)cc1 (stereo not given) | 9% | 2% | -15% | 7% | . | .
Cc1cc(Br)ccc1OCC(=O)N(Cc1nc(-c2ccccc2)no1)C(C)C | ? | 1% | 3% | 10µM* | >57 | >77
Cn1cnc2cc(OC(=O)c3ccccc3)ccc21 | -16% | 16µM* | -22% | 5% | i | >77
Cc1ccccc1-c1nnc(-c2ccccc2)o1 | ? | 13µM* | 5% | ? | . | .
O=C(NCc1ccc2c(c1)OCO2)c1nn(-c2ccccc2)c(=O)c2ccccc12 | ? | -1% | 6% | 25µM* | >57 | >77
COc1ccc(-c2nn3c(-c4ccco4)nnc3s2)cc1OC | 3% | -5% | 25µM* | -4% | i | >77
COc1cccc(-c2ccc3ncnc(NCc4cccs4)c3c2)c1 | ? | 0%[2.29 µM] | 16µM* | ? | . | .
SMILES | TSHR agonist | Luciferase inh | ERK AVP inh | HEK293 cAMP cs | Bst PK mod | GBA mod
NC(=O)c1cnn2c(C(F)(F)F)cc(-c3ccc(F)cc3)nc12 | 8% | -2% | ? | -5% | 2.7* | >77
COc1ccc(-c2cc(C(=O)N3CCOCC3)no2)cc1OC | -2%[11.4 µM] | -8% | -5% | 3% | >57 | >77
CO[C@@H]1CC[C@@]2(C)[C@@H](CC[C@@]3(C)[C@H]2CC=C2[C@H]4CC(C)(C)[C@H](O)[C@@H](OC(C)=O)[C@]4(CO)[C@H](O)C[C@]23C)[C@@]1(C)CO (tested in a mixture with another compound) | 16µM* | -2%[25.5 µM] | ? | 2%[25.6 µM] | . | .
CCOC(=O)c1c(C)nc2ccccn12 | 5% | 0% | ? | 8% | >11 | >77
Cc1ccsc1-c1nc(CSCC(=O)NCc2ccc3c(c2)OCO3)c(C)o1 | 20µM* | 2% | ? | 20% | . | .
CCN(CCO)CCCC(C)Nc1ccnc2cc(Cl)ccc12 (stereo not given) | . | . | 8% | . | . | .
Cc1cc2cc(CN(Cc3ccc4c(c3)OCO4)C(=O)c3cnccn3)c3nnnn3c2cc1C | ? | 1% | -25% | 32µM* | >57 | >77
CCN(CC)c1cccc(O)c1 | -1% | . | 1% | 29% | . | .
NC(=O)C1CCN(c2oc(-c3ccccc3F)nc2S(=O)(=O)c2ccc(Cl)cc2)CC1 | 6% | -1% | -9% | 5% | 11* | >77
CCOC(=O)C1=C(N)OC2=C(C(=O)CC(C)(C)C2)C1c1ccoc1 (stereo not given) | ? | 0% | 20% | 13µM* | >57 | >77
CC1=CC(=O)C2=C(C)CC[C@@H]3[C@@H](OC(=O)[C@H]3C)[C@H]12 | 10%[25.6 µM] | 0%[25.5 µM] | -22%[25.7 µM] | 3%[25.6 µM] | . | .
CCOc1ccc2nc(N3CCC(C(=O)N4CCN(c5ncccn5)CC4)CC3)sc2c1 | -9% | -19% | ? | 12% | . | .
Nc1ccc(-c2ccc3ccccc3n2)cc1 | . | . | -4% | . | . | .
C=C1C[C@@]23C[C@]1(O)CC[C@@H]2[C@]12C=C[C@@H](O)[C@@](C)(C(=O)O1)[C@@H]2[C@@H]3C(=O)O | 6% | 1%[11.4 µM] | . | 7% | . | .
O=C(COc1ccc(Cl)cc1Cl)N1CCCCCC1 | ? | -2% | -13% | 4µM* | . | .
CCC(c1nnnn1Cc1ccco1)N(Cc1cc2cc(C)cc(C)c2[nH]c1=O)CC1CCCO1 (stereo not given) | ? | -7% | 4% | 20µM* | . | >77
CC1(C)Oc2cc3c(cc2O1)OC(C)(C)O3 | ? | . | 21%[11.5 µM] | 3.2µM* | . | .
CN(C)CC(C)(C)CNC(=O)c1ccc(Cc2nc3ccccc3[nH]2)cc1 | -5% | . | . | -3% | . | .
CC1=NNC(=S)NCCCN2CCN(CCCNC(=S)NN=C(C)C=NNC(=S)NCCCN3CCN(CCCNC(=S)NN=C1)CC3)CC2 | -3%[11.4 µM] | 0%[11.4 µM] | 9%[11.5 µM] | 1%[11.4 µM] | . | .
COc1cccc(C(=O)Nc2ccc3nc(N4CCOCC4)cc(C)c3c2)c1 | -19% | -6% | ? | 0% | . | .
OC(CNc1nc2ccccc2s1)c1ccccc1 (stereo not given) | -5% | -12% | 25µM* | -9% | >57 | >77
COC(=O)N1CCC2(CCCN(C(=O)Nc3cccc(C#N)c3)C2)CC1 | 2% | 1%[11.4 µM] | 4% | 13% | . | .
COc1ccc(CN(C(=O)CSc2nnc(-c3ccc(F)cc3)o2)c2ccc(F)cc2)cc1 | 21% | 2% | 1% | 19% | >57 | >77
